# Screens as filed in PubChem BioAssay.
# FadD28 binding = inhibitors of FadD28 bisubstrate probe binding, primary screen, biochemical, fluorescence polarization, single point; inhibition, % at 12.5 µM; hit rate 0.22% among 360,000; AID 588549, 2011; in the data active means inhibition above about 8.5%, passing the limit was not always enough
# PrP UTR inh = inhibition of PrP 5' UTR reporter expression | inhibition, % (concentration not given with the values) | cell-based PrP 5' UTR mRNA reporter, plate reader | AID 488862, 2010 | hit rate 0.35% among 340,000; in the data active means inhibition above about 52%; further: 0 = median of the neutral control wells
# PrPC TRFRET = inhibitors of human cell surface prion protein PrPC, primary screen, cell-based, TR-FRET; TR-FRET read-out; inhibition, % at 13.8 µM; hit rate 0.43% among 370,000; AID 720596, 2013; in the data active means inhibition above about 24%; further: 0% = median of the test wells and 100% = reference compound wells
# UGM FP inh = M. tuberculosis UGM enzyme inhibitors, primary screen, biochemical, fluorescence polarization, single point; UDP-galactopyranose mutase (Mycobacterium tuberculosis (strain ATCC 25618 / H37Rv)), …; purified UGM, fluorescence polarization probe displacement; inhibition, % at 10 µM; hit rate 0.06% among 320,000; in the data active means inhibition above about 10%, passing the limit was not always enough
# Rv3671c protease = Rv3671c serine protease inhibitors, primary screen, biochemical, fluorescence polarization, M. tuberculosis H37Rv. P9WHR9. inhibition, % at 5.96 µM. hit rate 0.048% among 320,000. AID 2606, 2010; in the data active means inhibition above about 38%;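 further: extracellular domain of Rv3671c used as enzyme; 0% = enzyme with DMSO and 100% = no enzyme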
# SSB-PriA inh = inhibitors of Klebsiella pneumoniae PriA binding to SSB C-terminal tail, primary screen, biochemical, AlphaScreen; PriA–SSB C-terminal tail interaction (Klebsiella pneumoniae); AlphaScreen SSBct-PriA binding, biotinylated peptide; inhibition, % at 33 µM; hit rate 0.6% among 430,000; AID 1272365, 2023; in the data active means inhibition mostly above about 37%, no sharp cut-off; inactive means mostly below about 20%;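 further: plate controls were negative control peptide for no effect and reference peptide for full effect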
# PrPC TRFRET cf = confirmation of inhibitors of cell surface human prion protein, confirmation, cell-based, TR-FRET | shares compounds with PrPC TRFRET | cell surface PrPC level | inhibition, % at 13.8 µM | hit rate 65% among 1,500; in the data active means inhibition above about 25%
# LD9 cytotox = cytotoxicity in LD9 cells, cytotoxicity control for cell surface PrPc inhibitor project, cell-based, luminescence, high throughput; shares compounds with PrPC TRFRET; luminescence viability; inhibition, % at 13.8 µM; hit rate 29% among 1,500; AID 743201, 2013; in the data active means inhibition above about 9.5%
# Starred values were filed as active, the others as inactive; / = no result given. Compounds with a hit are over-represented: about 1.2% of the library has one in this group of screens.
SMILES,FadD28 binding,PrP UTR inh,PrPC TRFRET,UGM FP inh,Rv3671c protease,SSB-PriA inh,PrPC TRFRET cf,LD9 cytotox
Cn1c(=O)c2c(nc(CN3CCc4ccccc4C3)n2Cc2ccccc2F)n(C)c1=O,-3.0,-5.0,26.5*,-2.6,-10.7,-2.5,-2.1,-2.5
Cc1ccc(C(=O)Nc2ccc(CC(=O)O)cc2)o1,-4.0,-21.0,-5.1,1.8,-0.1,-4.4,/,/
CCOC(=O)c1c(C)c(C(=O)Nc2ccccc2)c(C)n1CC,-0.8,-7.7,-1.4,0.5,5.0,-7.8,/,/
O=C(O)c1ccc(-c2ccc(Cl)c(Cl)c2)cc1,/,/,/,/,/,-27.0,/,/
Cc1cc2nc(N)sc2cc1C,-1.7,-78.5,35.7*,-2.8,-9.6,-0.4,8.1,-3.5
O=C(c1ccsc1)c1ccc(CNS(=O)(=O)c2ccccc2Cl)s1,/,/,/,/,/,6.0,/,/
Oc1c(Br)cc(C=Nn2c(-c3ccccc3)n[nH]c2=S)cc1Br,/,/,/,/,/,-15.2,/,/
COc1ccc(Cl)cc1N/C(N)=N/c1nc(C)cc(=O)[nH]1,-2.2,-36.2,32.3*,1.6,5.6,/,4.1,-0.7
O=C(O)c1ccccc1C(=O)c1cccc2c(F)cccc12,-3.1,-13.0,3.0,/,/,-15.8,/,/
COc1ccc(Br)c(C(=O)N2CCC3(CC2)OCCS3)c1,/,/,/,/,/,-9.0,/,/
Cc1cc(N)ccc1NC(=O)C(F)(F)F,/,/,/,/,/,4.0,/,/
CN1CCN(C2CCN(Cc3ccc(O)c4ncccc34)CC2)CC1,-3.1,-11.4,34.3*,-1.6,7.9,55.9*,1.7,-5.9
COCCc1nnc(NC(=O)CSc2ccc(Cl)cc2)o1,/,/,/,/,/,10.0,/,/
Cc1ccc(NC(=O)c2c(C(F)(F)F)nn(C)c2SCc2cccc(C(F)(F)F)c2)cc1C,-2.5,-12.0,30.0*,3.5,-22.3,-8.9,24.7*,9.4*
CCOc1ccc(Nc2nc(NCC3CCCO3)c3ccccc3n2)cc1 (centres undefined),-3.6,-6.5,33.7*,-0.2,10.2,30.1,30.1*,32.3*
COCCN1CCCc2ccc(NC(=O)c3ccccc3Cl)cc21,/,/,/,/,/,35.0,/,/
CCOc1ccc(-c2ccc(N3CCN(C(=O)C4CCCO4)CC3)nn2)cc1 (centres undefined),/,/,/,/,/,0.0,/,/
Cc1cccc(/C=N/NC(=O)c2c(-c3ccccc3)noc2C)c1O,-2.7,-1.5,25.9*,-0.6,2.2,/,21.6,-5.5
NC(=O)CSc1nnc2n(-c3ccccc3)c(=O)c3c4c(sc3n12)CCCCC4,-3.6,-17.7,50.5*,-2.1,3.9,-13.2,85.8*,-5.1
O=C(O)CSc1ccc2ccccc2n1,1.3,-6.0,57.8*,2.0,4.4,0.6,57.6*,-1.2
CC(C)c1ccccc1-n1c(SCC(=O)N2CCc3ccccc3C2)nc2ccccc2c1=O,-8.8,-16.4,33.9*,1.4,-14.4,9.7,36.3*,35.0*
CN(C)c1ccc(NC(=O)C(=O)C2C(=O)Nc3ccccc32)cc1 (centres undefined),1.0,/,1.2,2.2,-3.7,-2.7,/,/
O=S(=O)(Nc1ccc(Cc2ccncc2)cc1)c1ccc(Cl)cc1,-3.0,-16.1,40.3*,-2.6,-0.4,-14.8,37.9*,-1.2
O=C(Nc1oc2ccccc2c(=O)c1-c1ccc2c(c1)OCO2)c1ccco1,-1.3,/,33.5*,/,/,/,28.0*,3.2
CCN(CC)S(=O)(=O)c1ccc(N2CCOCC2)c(NC(=O)c2cccc3ccccc23)c1,2.0,-7.9,-3.1,-2.5,10.5,-1.5,/,/
SMILES,FadD28 binding,PrP UTR inh,PrPC TRFRET,UGM FP inh,Rv3671c protease,SSB-PriA inh,PrPC TRFRET cf,LD9 cytotox
Cc1nnc2n(-c3ccccc3)c(=O)c3c4c(sc3n12)CCCC4,-0.3,-3.9,14.7,3.7,2.3,14.8,/,/
Cc1c(OCC(N)=O)ccc2c(-c3ccccc3)cc(=O)oc12,-1.5,-21.7,26.6*,-0.1,5.4,-9.5,-9.1,-2.6
COc1ccc(-c2cnnn2-c2ccc(NC(=O)c3ccc(S(=O)(=O)N4CCCCC4)cc3)cc2)cc1OC,-2.1,4.0,31.8*,-1.8,-98.2,-3.0,19.0,-12.5
CC(=O)Nc1ccc(SCCCC(=O)Nc2ccc(S(N)(=O)=O)cc2)nn1,/,/,/,/,/,-6.0,/,/
CCCCSc1nc2c([nH]1)c(=S)n(C)c(=O)n2C,-1.1,-18.2,-0.6,/,/,-13.3,/,/
O=C(O)c1ccccc1C(=O)c1cccc2c(Br)cccc12,-0.5,-33.1,59.8*,/,/,-8.1,91.1*,-5.8
Cc1ccc(NC(=O)CSc2ncnc3ccccc23)cc1S(=O)(=O)N1CCCCC1,-0.9,-11.0,47.6*,-1.6,-5.5,-13.7,76.0*,-5.6
CC#CCOC(=O)c1c(C)nc2sc3c(c2c1N)CCC(O)C3 (centres undefined),0.4,-19.8,42.0*,-0.5,2.7,-3.9,27.4*,11.6*
COc1ccc2c(Cl)c(C(N)=O)sc2c1,-2.6,-6.8,78.6*,0.0,-6.6,2.2,99.5*,1.6
COC(=O)CS[C@H]1CCN(C(=O)c2ccc3nsnc3c2)C1,/,/,/,/,/,3.0,/,/
O=C1N(CC(=O)N2CCc3ccccc32)CCN1Cc1ccc(Cl)cc1,-2.0,0.2,45.7*,1.9,4.5,-7.5,2.0,-1.4
Cn1c(=O)cc(OCCCC(=O)Nc2cc(C(F)(F)F)ccn2)c2ccccc21,/,/,29.2*,/,/,/,41.6*,11.2*
Cc1cc(Br)cn2c(Cc3cccc(Cl)c3)c(-c3ccco3)nc12,/,/,37.5*,/,/,/,56.2*,-1.0
CCOc1ccccc1NC(=O)Cn1nc(-c2ccccc2)c2sc(N3CCOCC3)nc2c1=O,/,/,/,/,/,-11.0,/,/
CCOC(=O)CNC(=O)CSc1nc2c(C)cccc2cc1CC,1.3,-21.1,71.3*,-0.6,-4.8,-1.5,107.4*,-2.1
Cc1cccc(OCc2n[nH]c(=S)o2)c1C,-1.9,-65.7,-1.0,-0.1,-4.9,-1.4,/,/
Nc1ccc2c(O)cc(S(=O)(=O)O)cc2c1,-0.4,-20.9,-20.2,/,/,6.8,/,/
CCOC(=O)c1c(C)[nH]c(C(=O)NN=Cc2ccccc2O)c1C,/,/,/,/,/,-6.2,/,/
O=[N+]([O-])c1ccc(/C=N/Nc2ccc3ccccc3c2)o1,-0.3,18.9,-0.4,-4.3,5.6,/,/,/
COc1ccc(NC(=O)c2cc(S(=O)(=O)N(C)C)ccc2N2CCCC2)cc1Cl,-4.7,-18.6,24.4*,1.5,-10.2,-6.0,20.7,-6.0
